Test [1] has as its target Glutathione peroxidase 1 (Homo sapiens) (UniProt P07203). Briefly: Primary qHTS Assay for Inhibitors of Recombinant Selenoprotein Glutathione Peroxidase 1 (GPX1) (AID 1845191). The method, boiled down:
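10 nM GPX1 + cpd, 30 min RT; start w/ 1 mM GSH, 0.5 mM cumene hydroperoxide, 0.5 mM NADPH, 100 nM GR, 0.01% BSA; buffer 50 mM Tris-HCl pH 7.5, 2 mM EDTA, 150 mM NaCl; Fl 340/450, 0 & 15 min.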

In test [2] the target is Phospholipid hydroperoxide glutathione peroxidase GPX4 (Homo sapiens) (UniProt P36969). Briefly: Primary qHTS Assay for Inhibitors of Recombinant Selenoprotein Glutathione Peroxidase 4 (GPX4) (AID 1845192). For activity change, negative = inhibition: series mostly up to about 50 µM. The method, boiled down:
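NADPH consumption, followed by fluorescence at 340/450 nm between 0 and 15 min, reports GPX4 activity via coupled glutathione reductase (100 nM). Enzyme 200 nM was pre-exposed to compound 30 min; 0.5 mM cumene hydroperoxide and 1 mM GSH served as substrates.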

Molecules are shown by their SMILES. Inconclusive results are not listed. A call without a number means that no potency is given here. Values without a mark were called inactive. Activity calls are given as the source filed them. Calls come from the whole dose curve; as a rule, active = well fitted inhibition curve with a large enough effect; inconclusive = small, poorly fitted or top-dose-only effect; inactive = flat fitted curve, though single readings scatter.
Note: nearly all actives have a fitted effect of over 65% in size.
Potency is the fitted concentration of half-maximal effect.

Chain of Phospholipid hydroperoxide glutathione peroxidase GPX4 (Homo sapiens) (P36969 whole entry, looked up): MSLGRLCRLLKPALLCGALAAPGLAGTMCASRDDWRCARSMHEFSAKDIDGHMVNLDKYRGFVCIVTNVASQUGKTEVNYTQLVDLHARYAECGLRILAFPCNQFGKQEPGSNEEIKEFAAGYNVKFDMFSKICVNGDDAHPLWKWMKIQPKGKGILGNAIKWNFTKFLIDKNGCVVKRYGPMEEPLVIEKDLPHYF
Chain of Glutathione peroxidase 1 (Homo sapiens) (P07203 whole entry, looked up): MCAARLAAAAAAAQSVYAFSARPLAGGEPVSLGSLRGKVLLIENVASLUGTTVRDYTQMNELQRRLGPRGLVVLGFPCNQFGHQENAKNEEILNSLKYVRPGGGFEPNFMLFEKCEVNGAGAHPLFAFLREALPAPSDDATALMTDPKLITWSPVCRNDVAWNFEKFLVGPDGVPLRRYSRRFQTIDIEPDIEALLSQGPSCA

Regarding `Cc1ncc(COP(=O)(O)O)c(CN)c1O`, the Potency entry in test [1] was “inactive”.

For the compound `CCOC(=O)C1=C(COCCN)NC(C)=C(C(=O)OC)C1c1ccccc1Cl` (stereo not given), the Potency result in test [1] is “inactive”.

Take `C[C@]12CCC(=O)C[C@@H]1CC[C@@H]1[C@@H]2CC[C@]2(C)C=CC[C@@H]12`: the Potency result in test [1] was “inactive”.

For `C[C@@H]1O[C@@H]1P(=O)(O)O`, the Potency in test [1] is 11.1 µM (active).

As to `CC(C)(O/N=C(\C(=O)N[C@@H]1C(=O)N2C(C(=O)[O-])=C(C[n+]3ccccc3)CS[C@H]12)c1csc(N)n1)C(=O)O`, in test [1], the Potency is 7.85 µM (active).

Regarding `O=C(O)CCC/C=C\C[C@@H]1[C@@H](/C=C/[C@@H](O)COc2cccc(Cl)c2)[C@H](O)C[C@@H]1O`, in test [1], the Potency entry is “inactive”.

Turning to `CCCC1C(=O)N2C(N(C)C)=Nc3ccc(C)cc3N2C1=O` (stereo not given), in test [1], the Potency result is “inactive”.

As for `CC(C)C[C@H](NC(=O)[C@@H](COC(C)(C)C)NC(=O)[C@H](Cc1ccc(O)cc1)NC(=O)[C@H](CO)NC(=O)[C@H](Cc1c[nH]c2ccccc12)NC(=O)[C@H](Cc1cnc[nH]1)NC(=O)[C@@H]1CCC(=O)N1)C(=O)N[C@@H](CCCN=C(N)N)C(=O)N1CCC[C@H]1C(=O)NNC(N)=O`, the Potency entry in test [1] was “inactive”.

`Nc1nc(/C(=C/CC(=O)O)C(=O)N[C@@H]2C(=O)N3C(C(=O)O)=CCS[C@H]23)cs1`: the Potency in test [1] is 9.04 µM (active).

`FC(F)OC(Cl)C(F)(F)F` (stereo not given): the Potency entry in test [1] is “inactive”.

As for `COc1ccc2c(c1)OC(C)(C)C(c1ccccc1)C2c1ccc(OCCN2CCCC2)cc1` (stereo not given), in test [1], the Potency result is “inactive”.

For the compound `Cc1cccc(C)c1NC(=O)C1CCCCN1C` (stereo not given), in test [1], the Potency result was “inactive”.

On to `Nc1nc2c(c(=O)[nH]1)N(C=O)C(CNc1ccc(C(=O)N[C@@H](CCC(=O)O)C(=O)O)cc1)CN2` (stereo not given in full), for which, in test [1], the activity, negative = inhibition was -12.1% [at 0.4 µM]. Also, in test [2], the activity change, negative = inhibition was -4.6% [at 0.409 µM].

Consider `COC(=O)c1ccccc1O`, for which the Potency result in test [1] and in test [2] was “inactive” in each case.

For `CN(C)c1ccc(C(=C2C=CC(=[N+](C)C)C=C2)c2c(O)c(S(=O)(=O)[O-])cc3cc(S(=O)(=O)O)ccc23)cc1`, the Potency entry in test [1] and in test [2] was “inactive” throughout.

Consider `CCN(CC)CCOc1ccc2nc(N(C)C)sc2c1`, for which the Potency entry in test [1] and in test [2] was “inactive” in each case.

Turning to `CCC(Oc1ccccc1)C(=O)N[C@@H]1C(=O)N2[C@@H]1SC(C)(C)[C@@H]2C(=O)O` (stereo not given in full), the Potency entry in test [1] was “inactive”. Moreover, in test [2], the Potency was 31.6 µM (active).

As to `CC(CN(C)C)CN1c2ccccc2Sc2ccc(C(F)(F)F)cc21` (stereo not given), the Potency result in test [1] and in test [2] was “inactive” each time.

As to `CC(C)(C)c1ccc2c(S(=O)(=O)O)c(C(C)(C)C)ccc2c1`, in test [1], the Potency result is “inactive”. The Potency in test [2] is 12.6 µM (active).

Take `CN1CCN(C(c2ccccc2)c2ccc(Cl)cc2)CC1` (stereo not given): the Potency entry in test [1] and in test [2] was “inactive” throughout.

Turning to `CC(=O)Nc1c(I)c(C(=O)N[C@H]2C(O)O[C@H](CO)[C@@H](O)[C@@H]2O)c(I)c(N(C)C(C)=O)c1I` (stereo not given in full), the Potency result in test [1] and in test [2] was “inactive” each time.

With `CN(C)CCC(O)(c1ccccc1)c1ccccc1Cl` (stereo not given), the Potency entry in test [1] and in test [2] was “inactive” each time.

Turning to `CCN(CC)CCOC(=O)c1cccnc1`, the Potency entry in test [1] and in test [2] was “inactive” each time.

In the case of `NC(=O)c1ccc[n+]([C@@H]2O[C@H](COP(=O)([O-])OP(=O)(O)OC[C@H]3O[C@@H](n4cnc5c(N)ncnc54)[C@H](O)[C@@H]3O)[C@@H](O)[C@H]2O)c1`, the Potency result in test [1] and in test [2] was “inactive” throughout.

For `COC(=O)CCC[N+](C)(C)C`, the Potency entry in test [1] and in test [2] was “inactive” each time.

`CCCC(=O)Nc1c(I)cc(I)c(CC(CC)C(=O)O)c1I` (stereo not given): the Potency entry in test [1] and in test [2] was “inactive” each time.
